This passage reports binding signal results from PMC7862700, “An all-to-all approach to the identification of sequence-specific readers for epigenetic DNA modifications on cytosine”.

Assay in all cases: DAPPL (digital affinity profiling via proximity ligation, sequencing); 10 mM Tris-HCl pH 7.5, 50 mM NaCl, 1 mM DTT, 4% glycerol, room temperature, 30 min; GST-TFs on glutathione beads, 16-mer random dsDNA library, 0.1% formaldehyde crosslink after washing; high values mean tight binding
Holding throughout (conditions): protein: recombinant; tags: N-terminal GST; dsDNA, one strand shown

One assay has as its target T1, ELK4 (Homo sapiens, UniProt P28324-2 1-405).
T1 sequence: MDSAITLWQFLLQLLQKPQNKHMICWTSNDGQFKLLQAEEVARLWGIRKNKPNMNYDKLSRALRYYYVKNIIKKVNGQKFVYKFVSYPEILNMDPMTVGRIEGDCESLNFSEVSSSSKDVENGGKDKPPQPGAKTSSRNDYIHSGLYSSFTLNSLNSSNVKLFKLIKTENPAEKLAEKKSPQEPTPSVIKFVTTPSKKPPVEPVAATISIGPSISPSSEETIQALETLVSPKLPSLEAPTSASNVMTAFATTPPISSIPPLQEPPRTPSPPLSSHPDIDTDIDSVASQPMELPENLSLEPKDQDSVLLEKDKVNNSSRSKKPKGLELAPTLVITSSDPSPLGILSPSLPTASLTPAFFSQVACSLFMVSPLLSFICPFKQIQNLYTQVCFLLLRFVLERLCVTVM
The method, boiled down:
(§1)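 A tag-only sample was pooled with DNA-barcoded human transcription factors that had been expressed in yeast as GST fusions and captured on glutathione beads. The pools were incubated for 30 min at room temperature with 200 nmole of a random double-stranded 16-mer DNA library in Tris/NaCl/DTT/glycerol buffer, then washed, crosslinked with 0.1% formaldehyde, proximity-ligated (BsaI/T4 ligase, 1 h, 37 °C), PCR-amplified and sequenced on an Illumina NextSeq500. Binding signal is each hexamer's read frequency for a factor divided by its frequency for the tag-only sample.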

In the next assay the target is T2, ELF3 (Homo sapiens, UniProt P78545 1-371).
T2 sequence: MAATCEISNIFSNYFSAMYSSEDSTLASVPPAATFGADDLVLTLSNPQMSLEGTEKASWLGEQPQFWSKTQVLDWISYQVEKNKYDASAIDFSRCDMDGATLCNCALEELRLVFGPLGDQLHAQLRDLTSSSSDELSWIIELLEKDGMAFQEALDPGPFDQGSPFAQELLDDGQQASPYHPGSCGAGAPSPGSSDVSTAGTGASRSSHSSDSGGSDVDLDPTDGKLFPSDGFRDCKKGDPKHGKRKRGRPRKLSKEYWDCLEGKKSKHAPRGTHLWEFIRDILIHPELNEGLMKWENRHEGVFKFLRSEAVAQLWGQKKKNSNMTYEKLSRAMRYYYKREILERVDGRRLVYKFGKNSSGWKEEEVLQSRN
In a few lines:
as §1

A further assay concerns the target T3, ERF (Homo sapiens, UniProt P50548 1-548).
T3 sequence: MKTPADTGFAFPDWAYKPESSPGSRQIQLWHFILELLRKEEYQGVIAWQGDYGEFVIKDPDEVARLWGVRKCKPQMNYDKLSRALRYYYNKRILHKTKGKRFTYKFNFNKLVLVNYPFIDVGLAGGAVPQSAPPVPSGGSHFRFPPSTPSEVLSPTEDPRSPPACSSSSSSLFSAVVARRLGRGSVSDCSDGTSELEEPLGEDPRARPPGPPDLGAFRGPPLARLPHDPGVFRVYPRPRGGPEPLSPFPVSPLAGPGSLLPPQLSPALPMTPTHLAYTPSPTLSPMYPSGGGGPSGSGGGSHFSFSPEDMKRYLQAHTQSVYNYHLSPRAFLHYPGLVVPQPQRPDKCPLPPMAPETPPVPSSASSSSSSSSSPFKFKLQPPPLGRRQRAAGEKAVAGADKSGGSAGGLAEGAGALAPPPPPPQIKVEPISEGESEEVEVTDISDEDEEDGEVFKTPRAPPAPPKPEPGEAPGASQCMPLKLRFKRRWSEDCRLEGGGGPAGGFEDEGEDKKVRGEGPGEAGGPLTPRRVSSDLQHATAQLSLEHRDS
The method, boiled down: as §1

Another assay deals with T4, ETV3L (Homo sapiens, UniProt Q6ZN32 1-361).
T4 sequence: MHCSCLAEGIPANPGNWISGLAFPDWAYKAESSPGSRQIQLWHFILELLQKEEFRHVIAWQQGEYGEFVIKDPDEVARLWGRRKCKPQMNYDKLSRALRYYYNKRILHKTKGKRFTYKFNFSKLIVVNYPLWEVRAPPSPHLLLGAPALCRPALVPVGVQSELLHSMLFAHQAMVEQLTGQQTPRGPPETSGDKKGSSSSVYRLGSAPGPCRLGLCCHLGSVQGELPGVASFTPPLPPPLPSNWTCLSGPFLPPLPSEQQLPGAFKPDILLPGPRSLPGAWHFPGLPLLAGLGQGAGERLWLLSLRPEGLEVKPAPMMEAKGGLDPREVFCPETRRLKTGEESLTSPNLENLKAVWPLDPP
The method, boiled down:
as §1

In the next assay the target is T5, ETS2 (Homo sapiens, UniProt P15036 1-469).
T5 sequence: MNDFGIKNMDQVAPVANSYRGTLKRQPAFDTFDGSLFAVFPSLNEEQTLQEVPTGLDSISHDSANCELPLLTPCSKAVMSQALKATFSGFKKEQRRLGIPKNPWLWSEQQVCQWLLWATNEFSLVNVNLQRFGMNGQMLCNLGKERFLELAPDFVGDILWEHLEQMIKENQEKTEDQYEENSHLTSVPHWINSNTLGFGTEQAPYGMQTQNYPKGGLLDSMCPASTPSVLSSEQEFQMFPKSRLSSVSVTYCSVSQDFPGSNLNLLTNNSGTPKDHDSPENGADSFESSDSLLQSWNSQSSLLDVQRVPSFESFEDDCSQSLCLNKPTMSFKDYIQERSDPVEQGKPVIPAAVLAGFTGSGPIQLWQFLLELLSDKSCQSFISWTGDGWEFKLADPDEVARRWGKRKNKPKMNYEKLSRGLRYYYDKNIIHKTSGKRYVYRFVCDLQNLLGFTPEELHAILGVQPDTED
The method, boiled down: as §1

The target of another assay is T6, SPDEF (Homo sapiens, UniProt O95238 1-335).
T6 sequence: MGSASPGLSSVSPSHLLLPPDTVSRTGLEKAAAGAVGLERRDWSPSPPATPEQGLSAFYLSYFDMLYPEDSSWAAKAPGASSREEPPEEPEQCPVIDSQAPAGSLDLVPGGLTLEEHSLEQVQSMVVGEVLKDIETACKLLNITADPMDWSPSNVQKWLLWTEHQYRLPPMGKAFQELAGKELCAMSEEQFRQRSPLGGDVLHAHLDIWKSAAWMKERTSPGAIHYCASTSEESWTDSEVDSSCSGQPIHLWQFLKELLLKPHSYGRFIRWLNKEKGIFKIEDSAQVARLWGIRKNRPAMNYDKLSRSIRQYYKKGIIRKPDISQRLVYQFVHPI
In a few lines: as §1

For a further assay, the target named is T7, ETV7 (Homo sapiens, UniProt Q9Y603 1-341).
T7 sequence: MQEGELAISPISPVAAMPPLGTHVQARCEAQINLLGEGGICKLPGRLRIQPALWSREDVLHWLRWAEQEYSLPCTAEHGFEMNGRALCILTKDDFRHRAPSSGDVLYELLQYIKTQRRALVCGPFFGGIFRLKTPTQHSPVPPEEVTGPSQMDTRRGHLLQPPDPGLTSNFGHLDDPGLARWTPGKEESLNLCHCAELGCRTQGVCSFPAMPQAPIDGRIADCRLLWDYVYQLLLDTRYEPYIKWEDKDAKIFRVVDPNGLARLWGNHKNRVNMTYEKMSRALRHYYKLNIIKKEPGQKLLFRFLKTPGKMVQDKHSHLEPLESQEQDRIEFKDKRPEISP
In a few lines: as §1

In a further assay the target is T8, ETV3 (Homo sapiens, UniProt P41162-2 1-143).
T8 sequence: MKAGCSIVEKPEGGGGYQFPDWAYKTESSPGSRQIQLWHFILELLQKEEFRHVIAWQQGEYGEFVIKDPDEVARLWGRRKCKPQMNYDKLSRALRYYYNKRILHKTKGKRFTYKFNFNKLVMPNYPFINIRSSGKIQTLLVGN
The method, boiled down:
as §1

A further assay concerns the target ETV6 (Homo sapiens, UniProt P41212 1-452). In a few lines:
as §1

Sequence of ETV6 (P41212 whole entry): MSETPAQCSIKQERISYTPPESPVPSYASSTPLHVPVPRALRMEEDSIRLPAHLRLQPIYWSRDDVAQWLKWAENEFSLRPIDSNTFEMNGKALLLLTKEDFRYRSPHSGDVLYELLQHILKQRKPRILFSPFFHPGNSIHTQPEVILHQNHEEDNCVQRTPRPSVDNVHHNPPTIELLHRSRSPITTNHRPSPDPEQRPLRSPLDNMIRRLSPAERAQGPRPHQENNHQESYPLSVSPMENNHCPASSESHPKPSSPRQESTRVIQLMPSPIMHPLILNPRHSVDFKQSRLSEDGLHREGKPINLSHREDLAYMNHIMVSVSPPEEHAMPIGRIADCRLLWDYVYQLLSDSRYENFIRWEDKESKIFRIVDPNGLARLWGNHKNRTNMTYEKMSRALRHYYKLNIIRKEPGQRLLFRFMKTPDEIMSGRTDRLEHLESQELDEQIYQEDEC

As for TTAGAT, the binding signal in the assay with ELK4 was 1.23 fold enrichment (6-mer frequency, TF over GST control); with ELF3 it was 1.05 fold enrichment (6-mer frequency, TF over GST control); with ERF, 1.21 fold enrichment (6-mer frequency, TF over GST control); with ETV3L it was 1.04 fold enrichment (6-mer frequency, TF over GST control); with ETS2, 1.01 fold enrichment (6-mer frequency, TF over GST control); in the assay with SPDEF, 1.08 fold enrichment (6-mer frequency, TF over GST control). Moreover, the binding signal with ETV7 was 1.03 fold enrichment (6-mer frequency, TF over GST control); with ETV3, 1.07 fold enrichment (6-mer frequency, TF over GST control); with ETV6, 1.03 fold enrichment (6-mer frequency, TF over GST control).
